Pf growth 96h = inhibits malaria parasite growth, 96 h. P. falciparum luciferase reporter growth, 96 h. Potency, µM (titrated, usually from 28.7 µM), for the others: at the highest dose activity change, negative = inhibition, most hits filed as inhibitors. 6.9% of 320,000 active; also: % is scaled to controls: 0 for no effect and ±100 for the full control effect
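Parasite growth measured via integrated firefly luciferase reporter in P. falciparum. Infected erythrocytes at 2% hematocrit, 0.05% parasitemia final were treated 96 hours at 37 C under 5% CO2, and luminescence was read.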
NS1 inh = blocks influenza NS1 protein function; Potency, µM (top dose mostly 46.1 µM), inactives show top-dose activity, positive = more growth; 0.4% of 270,000 active; calls by dose curve; also: actives are rising curves; nearly all actives have a fitted effect of over 50% in size
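Compounds were scored for reversing the slow growth caused by influenza A NS1 in S. cerevisiae, measured by optical density at 600 nm. Assay medium contained 2% galactose at pH 6.0; NS1-free yeast of the same strain were the positive control.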
Vaccinia Venus = vaccinia inhibition (Venus reporter); Vaccinia virus Venus reporter expression, fluorescence; Potency, µM (highest dose often 36.5 µM), without a hit: at the highest dose activity change, negative = inhibition, hits mostly inhibitors; 0.46% of 330,000 active; calls by dose curve; tested in A549 cells; also: % is scaled to controls: 0 for no effect and ±100 for the full control effect; nearly all actives have a fitted effect of over 30% in size
Pf growth 48h = inhibits P. falciparum growth in the first generation, 48 h; P. falciparum luciferase growth in erythrocytes, 48 h; Potency, µM (titrated, usually from 28.7 µM), inactives show at the highest dose activity change, negative = inhibition, most hits filed as inhibitors; 5.9% of 310,000 active; AID 504832; also: % is scaled to controls: 0 for no effect and ±100 for the full control effect
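Here the parasites carry a stable luciferase gene and grow inside erythrocytes in Albumax-based RPMI medium with compound for one erythrocytic cycle. Activity is scored as loss of luminescent signal.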
HCV inhibitor = blocks hepatitis C virus | Huh7.5.1 HCVcc-Cre infection, luciferase reporter, 44 h | 3.4% of 340,000 active | Potency, µM (titrated, usually from 41.8 µM), inactives show at the highest dose activity change, negative = inhibition, usual class: inhibitors; also: % is scaled to controls: 0 for no effect and ±100 for the full control effect
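Luciferase read-out (15 sec integration) after a 15 min room-temperature substrate step quantifies HCVcc-Cre infection. Cells, 1,000 per well, had compound added 4 h post-plating, then virus at ~0.5 moi, and were cultured 44 h.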
VACV mCherry inh = inhibitors of vaccinia virus infection (mCherry reporter signal); Vaccinia virus mCherry reporter infection, fluorescence; Potency, µM (highest dose often 36.5 µM), inactives show at the top dose activity change, negative = inhibition, actives largely listed as inhibitors; 0.63% of 310,000 active; calls by dose curve; tested in A549 cells; also: % is scaled to controls: 0 for no effect and ±100 for the full control effect; nearly all actives have a fitted effect of over 35% in size
Active calls of the source: *; [ ] = another dose, or the depositor's remark. Compounds with a hit are over-represented: about 11% of the library has one in this group of screens. Unless noted, calls follow the shape of the dose curve; as a rule, active = well fitted inhibition curve with a large enough effect; inconclusive = small, poorly fitted or top-dose-only effect, or another doubt; inactive = no such curve, though single readings can be large or run the other way. Potency is read from the fitted curve at half-maximal effect.

How did Cc1ccc(CCNS(=O)(=O)c2cc3c(cc2C)NC(=O)CO3)cc1 do in these assays?
Pf growth 96h: 53.1%; NS1 inh: -6.7%; Vaccinia Venus: -20.0%; Pf growth 48h: -7.3%; HCV inhibitor: -27.9%; VACV mCherry inh: -12.6%

How did CS(=O)(=O)N1CCN(c2ccccc2NC(=O)c2ccc3ccccc3c2)CC1 do in these assays?
Pf growth 96h: inconclusive; NS1 inh: 8.9%; Vaccinia Venus: -5.9%; Pf growth 48h: 11.7µM*; HCV inhibitor: inconclusive; VACV mCherry inh: -15.3%

Results for Nc1nc(NCc2ccco2)nc(NCCO)c1[N+](=O)[O-] ?
Pf growth 96h: inconclusive; NS1 inh: -2.1%; Pf growth 48h: inconclusive; HCV inhibitor: 3.9%

Results for COC(=O)/C(=C/c1cccc([N+](=O)[O-])c1)NC(=O)c1ccc(OC)cc1 ?
Pf growth 96h: 21.4%; NS1 inh: inconclusive; Vaccinia Venus: -11.4%; Pf growth 48h: 8.3%; HCV inhibitor: -11.4%; VACV mCherry inh: -11.6%

How did NC(=O)c1ccsc1NC(=O)COC(=O)Cc1ccsc1 do in these assays?
Pf growth 96h: 21.5%; NS1 inh: -31.9%; Vaccinia Venus: -18.8%; Pf growth 48h: 6.2%; HCV inhibitor: 7.4%; VACV mCherry inh: -12.7%

What do the screens show for `COc1ccc(CNC(=O)C[C@H]2C[C@H](C(=O)N3CCCCC3)[C@@]3(CCc4ccccc4)c4[nH]c5cc(-c6ccco6)ccc5c4CCN3C2=O)cc1OC`?
Vaccinia Venus: -23.8%; HCV inhibitor: inconclusive; VACV mCherry inh: -1.5%

Results for COc1ccc(CCC(C)NCCc2ccc(Cl)cc2Cl)cc1 (stereo not given) ?
Pf growth 96h: -14.4%; NS1 inh: -17.3%; Pf growth 48h: inconclusive; HCV inhibitor: inconclusive

How did O=C(Nc1nccs1)c1cccc(NC(=O)C2CC2)c1 do in these assays?
Pf growth 96h: 13.1µM*; NS1 inh: 7.6%; Vaccinia Venus: -8.3%; Pf growth 48h: -15.3%; HCV inhibitor: -6.5%; VACV mCherry inh: -8.9%

Results for Cc1nc2nc(SCC(=O)NCCCN3CCOCC3)nn2c(C)c1Cc1ccccc1 ?
Pf growth 96h: 3.29µM*; Pf growth 48h: inconclusive; HCV inhibitor: 10.5%

How did Cc1ccc2nc3c(c(Nc4ccc(C)c(C)c4)c2c1)CCC3 do in these assays?
Vaccinia Venus: -28.8%; VACV mCherry inh: inconclusive

Results for CC1(C)Cc2c(sc(NC(=O)COc3ccccc3)c2C#N)C(C)(C)N1 ?
Pf growth 96h: 2.8%; NS1 inh: 3.3%; Vaccinia Venus: -23.9%; Pf growth 48h: -0.4%; HCV inhibitor: 12.6µM*; VACV mCherry inh: -10.4%

How did CCOc1cc2[nH]c(=S)n(Cc3ccc(C(=O)O)cc3)c(=O)c2cc1OCC do in these assays?
Pf growth 96h: 9.28µM*; NS1 inh: 5.8%; Pf growth 48h: 26.1%; HCV inhibitor: 18.1%

How did Cc1ccsc1/C=C\C1=NCCCN1C do in these assays?
Pf growth 96h: -14.7%[12.8 µM]; Pf growth 48h: -15.1%[12.8 µM]

What do the screens show for `Cc1cc(C)c(S(=O)(=O)c2ccccc2C)c(SCC(C)C)n1`?
Pf growth 96h: 11.7µM*; NS1 inh: -10.3%; Vaccinia Venus: inconclusive; Pf growth 48h: inconclusive; HCV inhibitor: inconclusive

How did CCCCCc1ccc(S(=O)(=O)NCCc2ccncc2)cc1 do in these assays?
NS1 inh: -52.7%; Pf growth 48h: -6.1%; HCV inhibitor: 10µM*

What do the screens show for `Cc1c(C(=O)Cc2ccccc2)n(C)c2ccccc12`?
Pf growth 96h: 1.8%; Vaccinia Venus: -2.4%; Pf growth 48h: -13.2%; HCV inhibitor: -12.8%; VACV mCherry inh: -18.4%

How did CC12CC(NC(=O)N1c1cccc(C(=O)NCc3ccc4c(c3)OCO4)c1)c1cc(Cl)ccc1O2 (stereo not given) do in these assays?
Pf growth 96h: inconclusive; NS1 inh: -40.6%; Vaccinia Venus: inconclusive; HCV inhibitor: 25.1µM*; VACV mCherry inh: inconclusive

What do the screens show for `CCN(C(=O)Cn1nc(C(=O)O)c2ccccc2c1=O)C1CCCCC1`?
Pf growth 96h: 28.4%; Vaccinia Venus: -12.7%; Pf growth 48h: 10.9%; HCV inhibitor: 4.7%; VACV mCherry inh: inactive

Results for COc1ccc(OC)c(-n2c(SCC(=O)Nc3cc(C)on3)nnc2-c2c[nH]c3ccccc23)c1 ?
Pf growth 96h: 4.65µM*; NS1 inh: 3.8%; Vaccinia Venus: -22.5%; HCV inhibitor: -0.7%; VACV mCherry inh: -7.9%

What do the screens show for `Cc1cccc(N2C(=O)CCC2=O)n1`?
Pf growth 96h: -9.4%; NS1 inh: 0.6%; Vaccinia Venus: -1.1%; Pf growth 48h: 7.4%; HCV inhibitor: 2.0%; VACV mCherry inh: 1.7%

How did CCCOc1ccc(C(=O)Nc2cc(S(=O)(=O)N3CCOCC3)ccc2N2CCOCC2)cc1 do in these assays?
Pf growth 96h: inconclusive; Pf growth 48h: 11.7µM*; HCV inhibitor: inconclusive

How did O=C(CCN1CCc2ccccc21)c1ccc2c(c1)OCCO2 do in these assays?
Pf growth 96h: 2.08µM*; NS1 inh: 17.3%; Vaccinia Venus: -3.7%; Pf growth 48h: 5.22µM*; HCV inhibitor: inconclusive; VACV mCherry inh: -8.5%

Results for Cc1nc2c(c(C)nn2-c2ccccc2)c(C)c1CCC(=O)Nc1ccc(CN2CCCC2)cc1 ?
Pf growth 96h: 2.08µM*; NS1 inh: 6.3%; Vaccinia Venus: -14.3%; Pf growth 48h: inconclusive; HCV inhibitor: inconclusive; VACV mCherry inh: -3.0%

How did COc1ccc(COC(=O)C2=C(C)NC(=O)NC2c2ccc(F)cc2)cc1 (stereo not given) do in these assays?
Pf growth 96h: 2.94µM*; NS1 inh: 10.7%; Vaccinia Venus: -21.9%; Pf growth 48h: inconclusive; HCV inhibitor: inconclusive; VACV mCherry inh: -2.5%

Results for Nc1ccc(C(=O)NN2C(=O)[C@H](Cl)C2c2ccc(Cl)cc2)cc1 (stereo not given in full) ?
Vaccinia Venus: inconclusive; HCV inhibitor: 10µM*; VACV mCherry inh: inconclusive

How did Cc1ccccc1C(=O)NCCn1cc(SCC(=O)NCC2CCCO2)c2ccccc21 (stereo not given) do in these assays?
Pf growth 96h: 6.4%; NS1 inh: 5.8%; Vaccinia Venus: -3.1%; Pf growth 48h: inconclusive; HCV inhibitor: inconclusive; VACV mCherry inh: -16.1%

What do the screens show for `OCCOCCn1c(-c2ccccc2)nc(=S)c2c1CCCC2`?
Pf growth 96h: 10.4µM*; NS1 inh: -4.9%; Vaccinia Venus: -26.6%; HCV inhibitor: 16.4%; VACV mCherry inh: -32.0%

Results for COc1ccc(NC(=O)CC2C(=O)N(Cc3cccs3)C(=S)N2C(C)C)cc1 (stereo not given) ?
Pf growth 96h: 29.4%[5.75 µM]; Vaccinia Venus: -3.3%; Pf growth 48h: 2.62µM*; HCV inhibitor: 32.5%; VACV mCherry inh: -15.9%
